Experimental findings from the supplement of paper PMC7156485 are described below.

The structures appear in SMILES notation. Where “and” joins values, the source holds several entries; their conditions need not be identical. Equal entries are not always repeated. A number with no mark means an inactive call.
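Further: TDF is a line of transformed human dermal fibroblasts of mesenchymal origin.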

The assay concerns HCC1569. The assay can be described thus: H1.0 immunofluorescence intensity relative to DMSO (% of DMSO); higher = stronger H1.0 induction, active = 140 or more. Particulars: concentration: 10 µM; 24 h. The essentials: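 Cells were seeded at 800 per well in 384-well plates with RPMI containing 10% FBS; both HCC1569 and TDF lines were used. Compounds were added at 10 µM for 24 h at 37 °C, in triplicate, before fixation in 3.7% formaldehyde and staining with a rabbit anti-H1.0 antibody, an AlexaFluor 647 secondary and DAPI. H1.0 nuclear intensity or cell number is reported as percent of the plate control using the median of replicates, and HCC1569 values were smoothed for positional effects.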
In the case of `NC(N)=S` [Thiourea], the H1.0 immunofluorescence intensity was 99.6.
Consider `COc1cc2c(cc1OC)C1C(C)c3ccc(OC)c(OC)c3CN1CC2` (stereo not given) [Corydaline], for which the H1.0 immunofluorescence intensity was 84.2.
On to `CCC=CCC=CCC=CCC=CCC=CCC=CCCC(=O)O` [Docosahexaenoic acid], for which the H1.0 immunofluorescence intensity was 105.
For `Nc1c(C(=O)O)c2nc3c(C(=O)O)cccc3oc-2cc1=O` [2-amino-3-oxo-3H-phenoxazine-1,9-dicarboxylic acid], the H1.0 immunofluorescence intensity is 101.
For the compound `COC(=O)C1=COC(C)C2CN3CCc4c([nH]c5ccccc45)C3CC12` (stereo not given) [Teterahydroalstonine], the H1.0 immunofluorescence intensity is 88.
With `CC1C(=O)OC2CC34C5CC(C(C)(C)C)C36C(OC(=O)C6O)OC4(C(=O)O5)C21O` (stereo not given) [Ginkgolide A], the H1.0 immunofluorescence intensity was 95.8.
On to `Cl.Clc1cccc(Cl)c1NC1=NCCN1` [Clonidine.HCl], for which the H1.0 immunofluorescence intensity was 101.
Consider `COc1ccc2c(c1OC)C(=O)OC2C1c2c(cc3c(c2OC)OCO3)CCN1C.Cl` (stereo not given) [Noscapine hydrchloride], for which the H1.0 immunofluorescence intensity was 96.5.
Turning to `CC1(C)CCC(C)(C)c2cc(C3(c4ccc(C(=O)O)cc4)OCCO3)ccc21`, the H1.0 immunofluorescence intensity was 92.2.
Then `CNCCCC12CCC(c3ccccc31)c1ccccc12.Cl` [Maprotiline hydrochloride], with 99.1; and `CC(=O)OCC1=C(C(=O)[O-])N2C(=O)C(NC(=O)Cc3cccs3)C2SC1.[Na+]` (stereo not given) [Cephalothin sodium], with 89.2.
In the case of `CC(C)c1cccc(O)c(=O)c1` [Hinokitiol], the H1.0 immunofluorescence intensity is 94.8.
The value for `Cc1cc2ncc(-c3ccccc3)nc2cc1C` was 112.
As to `CC1COC2=C1C(=O)C(=O)c1c2ccc2c1CCCC2(C)C` (stereo not given) [Cryptotanshinone], the H1.0 immunofluorescence intensity was 100.
`CCCCCCCCCCCCCCCCCCOCC(COP(=O)([O-])OCC[N+](C)(C)C)OC` (stereo not given) [1-Octadecyl-2-methylglycero-3 PC]: the H1.0 immunofluorescence intensity is 101.
Regarding `CCCCCC#CCC(O)C=CC=CC=CC(O)CCCC(=O)O` (stereo not given) [14,15-Dehydroleukotriene B4], the H1.0 immunofluorescence intensity is 101.
With `Cc1ccc(S(=O)(=O)N2c3ccccc3Oc3ccccc32)cc1` [10-[(4-methylphenyl)sulfonyl]-10H-phenoxazine], the H1.0 immunofluorescence intensity was 154 (active).
For the compound `C=C1NC(=O)C2=C(CCSC2)N1`, the H1.0 immunofluorescence intensity was 92.2.
Then `N#CC(=Cc1ccc(O)c(O)c1)C(=O)NCc1ccccc1`, with 121; and `CC1CCC2(C(=O)O)CCC3(C)C(=CCC4C5(C)CC(O)C(O)C(C)(CO)C5CCC43C)C2C1C` (stereo not given) [Asiatic acid], with 94.7.
With `CC(=O)C1CCC2C3CC=C4CC(O)CCC4(C)C3CCC12C` (stereo not given) [Pregnenolone], the H1.0 immunofluorescence intensity was 112.
As to `OC[C@H]1NC[C@@H](O)[C@@H]1O` [1,4-Dideoxy-1,4-imino-D-arabinitol], the H1.0 immunofluorescence intensity is 90.4.
For `N#CC(=C(N)Sc1ccccc1N)C(C#N)=C(N)Sc1ccccc1N`, the H1.0 immunofluorescence intensity is 108 and 98.1.
Consider `CCOC(=O)C=Cc1ccc(O)c(OC)c1` [Ferulic acid ethylester], for which the H1.0 immunofluorescence intensity was 93.6.
As to `N[C@@H](Cc1ccc(O)c(I)c1)C(=O)O` [3-Iodo-L-tyrosine], the H1.0 immunofluorescence intensity is 88.9.
With `O=S(=O)(NCc1ccccn1)c1ccc(Br)c2ccccc12` [4-bromo-N-(2-pyridinylmethyl)-1-naphthalenesulfonamide], the H1.0 immunofluorescence intensity was 107.
Then `CC1(C)SC2C(NC(=O)C(N)c3ccc(O)cc3)C(=O)N2C1C(=O)O` (stereo not given) [Amoxicillin], with 104; and `COc1c2ccoc2cc2oc(=O)ccc12` [Bergapten], with 99.9; and `CCC(C)C(CC)C(N)=O` (stereo not given) [2-ethyl-3-methylpentanamide], with 96.6.
`CN(C)C(=O)N=NC(=O)N(C)C` [N,N,N',N'-Tetramethylazodicarboxamide]: the H1.0 immunofluorescence intensity was 99.2.
The value for `CCC1(O)CC2CN(CCc3c([nH]c4ccccc34)C(C(=O)OC)(c3cc4c(cc3OC)N(C)C3C(O)(C(=O)OC)C(OC(C)=O)C5(CC)C=CCN6CCC43C65)C2)C1.O=S(=O)(O)O` (stereo not given) [Vinblastine sulfate] was 131.
The value for `N#CC(=Cc1ccc(O)c(O)c1)C(=O)NCCCc1ccccc1` [Tyrphostin AG 555] was 107.
The value for `COc1cc2c(cc1OC)-c1cc(=Nc3c(C)cc(C)cc3C)n(C)c(=O)n1CC2.Cl` [Trequinsin.HCl] was 118.
In the case of `CCCC(CCC)C(=O)[O-].[Na+]` [Valproic acid sodium], the H1.0 immunofluorescence intensity is 99.9.
In the case of `CC(O)C(=O)C1=Nc2c([nH]c(N)nc2=O)NC1` (stereo not given) [Sepiapterin], the H1.0 immunofluorescence intensity was 99.1.
Take `Cl.O=C(NCCCCN1CCN(c2cccc(Cl)c2Cl)CC1)c1ccc2c(c1)Cc1ccccc1-2`: the H1.0 immunofluorescence intensity is 116.
For `COc1cc(O)c(C(=O)C=Cc2ccccc2)c(OC)c1` [Flavokawain B], the H1.0 immunofluorescence intensity was 124.
Then `COc1ccc(-c2cc(=O)c3ccc(O)cc3o2)cc1` [Pratol], with 105; and `NC(C(=O)NC1C(=O)N2C(C(=O)O)=C(Cl)CSC12)c1ccccc1` (stereo not given) [Cefaclor], with 85.8; and `CN1CCN(C2=Nc3ccccc3Sc3ccc(Cl)cc32)CC1` [Clothiapine], with 110.
